Structures can show the parent of a compound that is named as a salt. ± gives the uncertainty stated by the source.
System: Candida albicans SNY425 biofilm
Assay: biofilm OD600 with compound plus antifungal (OD600 (absorbance)); higher = more biofilm remaining
[1] = assay detail: disruption of 24-h mature biofilm (compound + antifungal for a second 24 h)
[2] = assay detail: sustained inhibition (compound + antifungal during 90-min adherence and 24-h growth)

CC(C)C[C@H](NC(=O)N[C@H](C(=O)N[C@@H](CCC(N)=O)C(=O)N[C@@H](C)C=O)[C@@H]1CCNC(=N)N1)C(=O)O [Elastatinal] + C[C@@H]1[C@H](O)[C@@H](C)/C=C/C=C/C=C/C=C/C=C/C=C/C=C/[C@H](O[C@@H]2O[C@H](C)[C@@H](O)[C@H](N)[C@@H]2O)C[C@@H]2O[C@](O)(C[C@@H](O)C[C@@H](O)[C@H](O)CC[C@@H](O)C[C@@H](O)CC(=O)O[C@H]1C)C[C@H](O)[C@H]2C(=O)O [amphotericin B] (first compound 12.5 µM)
biofilm OD600 [1]: 0.273 ± 0.0073 | biofilm OD600 [2]: 0.21 ± 0.0065

CCCC[C@@H](C=O)NC(=O)OC(C)(C)C + C[C@@H]1[C@H](O)[C@@H](C)/C=C/C=C/C=C/C=C/C=C/C=C/C=C/[C@H](O[C@@H]2O[C@H](C)[C@@H](O)[C@H](N)[C@@H]2O)C[C@@H]2O[C@](O)(C[C@@H](O)C[C@@H](O)[C@H](O)CC[C@@H](O)C[C@@H](O)CC(=O)O[C@H]1C)C[C@H](O)[C@H]2C(=O)O [amphotericin B] (first compound 12.5 µM)
biofilm OD600 [1]: 0.259 ± 0.011 | biofilm OD600 [2]: 0.188 ± 0.0076

CO[C@@H]1[C@H](OC(=O)/C=C/C=C/C=C/C=C/C(=O)O)CC[C@]2(CO2)[C@H]1[C@@]1(C)O[C@@H]1CC=C(C)C [Fumagillin] + OC(Cn1cncn1)(Cn1cncn1)c1ccc(F)cc1F [fluconazole] (first compound 12.5 µM)
biofilm OD600 [1]: 0.246 ± 0.013 | biofilm OD600 [2]: 0.117 ± 0.0056

Cc1cccc(C)c1OCC(=O)N[C@@H](Cc1ccccc1)[C@@H](O)C[C@H](Cc1ccccc1)NC(=O)[C@H](C(C)C)N1CCCNC1=O [lopinavir] + C[C@@H]1[C@H](O)[C@@H](C)/C=C/C=C/C=C/C=C/C=C/C=C/C=C/[C@H](O[C@@H]2O[C@H](C)[C@@H](O)[C@H](N)[C@@H]2O)C[C@@H]2O[C@](O)(C[C@@H](O)C[C@@H](O)[C@H](O)CC[C@@H](O)C[C@@H](O)CC(=O)O[C@H]1C)C[C@H](O)[C@H]2C(=O)O [amphotericin B] (first compound 12.5 µM)
biofilm OD600 [1]: 0.246 ± 0.0051 | biofilm OD600 [2]: 0.14 ± 0.015

CC(C)C[C@H](NC(=O)[C@H]1O[C@@H]1C(=O)O)C(=O)NCCCCN=C(N)N + C[C@@H]1[C@H](O)[C@@H](C)/C=C/C=C/C=C/C=C/C=C/C=C/C=C/[C@H](O[C@@H]2O[C@H](C)[C@@H](O)[C@H](N)[C@@H]2O)C[C@@H]2O[C@](O)(C[C@@H](O)C[C@@H](O)[C@H](O)CC[C@@H](O)C[C@@H](O)CC(=O)O[C@H]1C)C[C@H](O)[C@H]2C(=O)O [amphotericin B] (first compound 12.5 µM)
biofilm OD600 [1]: 0.266 ± 0.0082 | biofilm OD600 [2]: 0.209 ± 0.0073

CCOC(=O)c1ccc(OC(=O)CCCCCNC(=N)N)cc1 [Gabexate mesylate] + C[C@@H]1[C@H](O)[C@@H](C)/C=C/C=C/C=C/C=C/C=C/C=C/C=C/[C@H](O[C@@H]2O[C@H](C)[C@@H](O)[C@H](N)[C@@H]2O)C[C@@H]2O[C@](O)(C[C@@H](O)C[C@@H](O)[C@H](O)CC[C@@H](O)C[C@@H](O)CC(=O)O[C@H]1C)C[C@H](O)[C@H]2C(=O)O [amphotericin B] (first compound 12.5 µM)
biofilm OD600 [1]: 0.281 ± 0.012 | biofilm OD600 [2]: 0.201 ± 0.0075

Cc1ccc(S(=O)(=O)N[C@@H](Cc2ccccc2)C(=O)CCl)cc1 + CC[C@H](C)C[C@H](C)CCCCCCCCC(=O)N[C@H]1C[C@@H](O)[C@@H](NCCN)NC(=O)[C@@H]2[C@@H](O)CCN2C(=O)[C@H]([C@H](O)CCN)NC(=O)[C@H]([C@H](O)[C@@H](O)c2ccc(O)cc2)NC(=O)[C@@H]2C[C@@H](O)CN2C(=O)[C@H]([C@@H](C)O)NC1=O [caspofungin] (first compound 4 µM)
biofilm OD600 [1]: 0.251 ± 0.011 | biofilm OD600 [2]: 0.152 ± 0.013

CC(C)C[C@@H](C=O)NC(=O)[C@H](CC(C)C)NC(=O)[C@H](CC(C)C)NC(=O)OCc1ccccc1 + OC(Cn1cncn1)(Cn1cncn1)c1ccc(F)cc1F [fluconazole] (first compound 12.5 µM)
biofilm OD600 [1]: 0.277 ± 0.0062 | biofilm OD600 [2]: 0.148 ± 0.0097

Cc1ccc(S(=O)(=O)N[C@@H](Cc2ccccc2)C(=O)CCl)cc1 + C[C@@H]1[C@H](O)[C@@H](C)/C=C/C=C/C=C/C=C/C=C/C=C/C=C/[C@H](O[C@@H]2O[C@H](C)[C@@H](O)[C@H](N)[C@@H]2O)C[C@@H]2O[C@](O)(C[C@@H](O)C[C@@H](O)[C@H](O)CC[C@@H](O)C[C@@H](O)CC(=O)O[C@H]1C)C[C@H](O)[C@H]2C(=O)O [amphotericin B] (first compound 4 µM)
biofilm OD600 [1]: 0.25 ± 0.011 | biofilm OD600 [2]: 0.158 ± 0.0081

— the supplement of paper PMC7261846
